Experimental data reported in PubChem BioAssay (NCI).
About 83,000 compounds went through this panel and 20% of them were active in at least one assay; those are over-represented in the sample as a whole.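 In brief: 96-well plates, 48 h treatment, single concentration, percent growth endpoint.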 Values without a mark were called inactive. Active and inactive are the calls of the source. How the source made its calls: active means growth percent below 10; inactive means the rest.

Key:
Test in all cases: NCI-60 one-dose screen, 48 h (100 = growth as untreated, 0 = no growth, -100 = all killed)
NCI-H522 lung = settings: 10 µM unless noted
COLO 205 colon = settings: 10 µM
MALME-3M melanoma = settings: 10 µM unless noted
SF-295 CNS = settings: 10 µM unless noted
SNB-19 CNS = settings: 10 µM unless noted
LOX IMVI melanoma = settings: 10 µM unless noted
EKVX NSCLC = settings: 10 µM unless noted
SN12C renal = settings: 10 µM unless noted
TK-10 renal = settings: 10 µM unless noted
CAKI-1 renal = settings: 10 µM unless noted
CCRF-CEM leukemia = settings: 10 µM unless noted
RPMI-8226 leukemia = settings: 10 µM unless noted
OVCAR-4 ovarian = settings: 10 µM unless noted
IGROV1 ovarian = settings: 10 µM
HCC-2998 colon = settings: 10 µM unless noted
SK-MEL-28 melanoma = settings: 10 µM unless noted
SR leukemia = settings: 10 µM
BT-549 breast = settings: 10 µM
HOP-92 NSCLC = settings: 10 µM unless noted

Structure (SMILES) | growth (NCI-H522 lung) | growth (COLO 205 colon) | growth (MALME-3M melanoma) | growth (SF-295 CNS) | growth (SNB-19 CNS) | growth (LOX IMVI melanoma) | growth (EKVX NSCLC) | growth (SN12C renal) | growth (TK-10 renal) | growth (CAKI-1 renal) | growth (CCRF-CEM leukemia) | growth (RPMI-8226 leukemia) | growth (OVCAR-4 ovarian) | growth (IGROV1 ovarian) | growth (HCC-2998 colon) | growth (SK-MEL-28 melanoma) | growth (SR leukemia) | growth (BT-549 breast) | growth (HOP-92 NSCLC) [%]
CC(C)(O)/C=C/C(=O)[C@](C)(O)[C@H]1[C@H](O)C[C@@]2(C)[C@@H]3CC=C4[C@@H](C=C(O)C(=O)C4(C)C)[C@]3(C)C(=O)C[C@]12C | -74.7% (active) | -52.3% (active) | -66.5% (active) | -43.2% (active) | -53.1% (active) | -59.6% (active) | -10.9% (active) | 7% (active) | -54.9% (active) | -57.2% (active) | -29.1% (active) | -53.8% (active) | -45.9% (active) | -70.3% (active) | -99% (active) |  |  |  | 
CCC(CO)NC1CCCCC1 (stereo unspecified) | 68.1% | 43.2% | 86.1% | 113% | 88.3% |  | 90% | 75.8% | 70.8% | 61.5% |  | 97.6% | 89% | 53.9% | 86.4% | 102% | 1.74% (active) | 108% | 
CO[C@@H]1[C@H](OC(=O)NC(=O)CCl)CC[C@]2(CO2)[C@H]1[C@@]1(C)O[C@@H]1CC=C(C)C | 10.3% | 57.4% | 57.7% | 75.1% | 48.6% | 22.8% | 91.7% | 72.3% | 92.6% | 67.2% | 31.8% | 45.4% | 47.8% | -10.6% (active) | 80.9% |  | 21.5% | 61.2% | 
[O]=[Sn]([CH]1CCCCC1)[CH]1CCCCC1 | -72.6% (active) | -89.9% (active) | -72.2% (active) | -85.6% (active) | -84.4% (active) | -89.6% (active) | -24.3% (active) | -80.5% (active) | -93.8% (active) | -93.5% (active) | -42.2% (active) |  | -98.7% (active) | -90.9% (active) | -98.6% (active) |  | 14.8% | -99.3% (active) | 
ClCCN(CCCl)c1ccc(C=NCCc2c[nH]c3ccccc23)cc1 | 92.4% | 106% | 76.7% | 35.6% | 89.8% | 74.7% | 106% |  | 88% | 23.5% |  |  | 92.9% | 84.2% | 91.8% | 108% | 31.9% |  | 
CC1(C)N=C(N)N=C(N)N1c1ccc(CCC(=O)Nc2cccc(S(=O)(=O)F)c2)cc1 | 91.1% | 93.4% | -7.62% (active) | 89.6% | 51.9% | 23.5% | 56.8% | 46.5% | 98.9% | -5.98% (active) |  |  |  | 39.4% | 67.5% |  | 35.6% | 84.9% | 
O=[N+]([O-])c1ccccc1N1CCNCC1 | 88.6% | 104% | 89% | 104% | 102% | 95.8% | 104% |  | 96.2% | 94.1% | 112% |  |  | 85% | 100% | 104% | 88.5% |  | 
COC1=CC(=O)OC(CCc2ccc3c(c2)OCO3)C1 (stereo unspecified) | 76.9% | 108% | 136% | 116% | 103% | 98.5% | 122% | 107% | 102% | 120% | 85.4% | 107% | 106% |  | 132% | 117% | 122% |  | 
CC1(C)N=C(N)N=C(N)N1c1ccc(CCCCc2ccc(Cl)cc2S(=O)(=O)F)c(Cl)c1 | 3.95% (active) | 15.9% | 39.3% | 22.9% | 36.6% |  |  |  | 30.3% | 20.6% | 13.1% | 17.8% | 50.3% |  | 32% | 37.8% |  | 37% | 
N#Cc1ncc(/N=C/c2ccc(N(CCCl)CCCl)cc2)s1 |  | 99.4% |  | 58.4% | 89% | 61.3% | 91.2% | 55.9% | 92.8% | 7.36% (active) | 56.2% |  |  | 90% | 96.8% |  | 12.7% | 66% | 78.5
CNc1ccc(C(=O)CC(O)CCC(C)C2OC(=O)CC(O)CC(=O)CC(O)CC(O)CC(O)CC(O)CC3(O)CC(O)C(C(=O)OC)C(CC(O[C@@H]4O[C@H](C)[C@@H](O)[C@H](N)[C@@H]4O)/C=C/C=C/C=C/C=C/C=C/C=C/C=C/C2C)O3)cc1 (stereo partly specified) | -13.2% (active) | 2.91% (active) | -78.6% (active) | 20.2% | 41.8% | -8.67% (active) | -9.97% (active) | -81.3% (active) | -47.6% (active) | 2.61% (active) | 14.9% | 18.3% |  | 3.21% (active) | -43.9% (active) | -89.1% (active) | -11.5% (active) | -16.8% (active) | 
Cc1ccc(C[As+](c2ccccc2)(c2ccccc2)c2ccccc2)cc1 | -22% (active) | -55.7% (active) | 25% | -15.6% (active) | 17.2% | -26.6% (active) |  | 3.83% (active) | 16.9% | 60.1% | 16.3% | -8.65% (active) |  | 9.49% (active) | 16.2% | 37.2% |  | -4.76% (active) | 
O=S(=O)(c1ccc(Cl)cc1)C(Cl)(Cl)Cl | 11% | 48% | 9.32% (active) | 78.2% | 82.9% | 35.1% | 40.6% | 58.3% | 50.6% | -6.81% (active) | 25.3% | 18% | 61.6% | 33.6% | 18.3% | 38.5% |  | 34.1% | 
O=C(CI)Nc1ccc(Br)cc1 | -85% (active) | -78.2% (active) | -65% (active) | 98.2% | 92.1% | -78.6% (active) | 102% | 15.7% | -81.4% (active) | -67.5% (active) | -31.7% (active) | 36.6% | 27.4% | -55.2% (active) | 102% | 109% | -53% (active) |  | 
O=[As]c1ccc(C(=O)c2ccc(Oc3ccccc3)cc2)cc1 (stereo unspecified) | -95.4% (active) | -89.2% (active) | -66.2% (active) | -65.1% (active) | -97.4% (active) | -91.2% (active) | -80.8% (active) | -98.4% (active) | -98.8% (active) | -53.7% (active) |  | -49.2% (active) | -91.2% (active) | -54.1% (active) | -93.9% (active) | -96.3% (active) | -23.9% (active) | -98.8% (active) | 
CN1CCN(C(=O)COc2ccc(/C=C3\CC4C5CC=C6CC(Cl)CCC6(C)C5CCC4(C)C3=O)cc2)CC1 (stereo unspecified) | 61.5% | 60.5% | 73.8% | 82.8% | 98% | 23.5% | 68.2% | 79.7% | 88.2% | 70.1% | 49.3% |  | 70.7% | 86.6% | 90.6% | 103% | 0.223% (active) | 87.3% | 
S=P(Nc1ccccc1)(Nc1ccccc1)c1ccccc1 |  | 146% | 142% | 102% | 85.3% | 89.1% | 90% | 104% |  | 71.4% | 95.3% | 82.5% | 104% | 101% | 93.6% | 119% |  |  | 84.1
CCCCN(CCCC)CC(O)c1ccccc1 (stereo unspecified) | 112% | 134% |  | 103% | 106% | 103% | 96.7% |  | 115% | 107% | 99.8% | 113% |  | 115% | 102% | 103% | 102% |  | 
CCCCCN(CCCCC)CC(O)c1ccc(C)c(Cl)c1 (stereo unspecified) | 83.5% | 91.3% | 105% | 87% | 98% | 96.3% | 95.2% | 101% | 98.5% | 98.2% | 99% | 91.8% |  | 92.2% | 107% | 96.6% | 92.4% | 107% | 
Cc1ccc(C(=O)C2CN(C)CCC2(O)c2ccc(C)cc2)cc1 (stereo unspecified) | 111% | 131% | 120% | 111% | 118% | 98.9% | 111% | 107% | 108% | 93.7% | 106% |  | 106% | 124% | 98.3% | 113% | 101% |  | 
